Structures are written as SMILES. Out of some 340,000 compounds screened, about 530 (0.16%) were called active. Not shown: some 2% with an inconclusive outcome. The sample holds actives, similar compounds and a random draw of the others, so the mix is not that of the screen. Rule as the data show it: active = activity change below about -80%; inconclusive = between about -30% and that limit; inactive = weaker than that.
% is scaled to controls: 0 for no effect and ±100 for the full control effect.

A short description of this experiment: Small Molecules that selectively kill Giardia lamblia: qHTS.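 Also: parasites exposed to compound for two days anaerobically before the ATP read.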 As to conditions: Giardia lamblia trophozoite viability; at 7.66 µM; stronger effect = lower value. The method in brief:
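Trophozoites 100 cells/well + cpd; 48 hrs, 37 deg C, anaerobic. ATPLite 1-Step added, 15-30 min RT, luminescence read (ATP-based viability).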
Regarding `COc1ccc(S(=O)(=O)N2CCN(CC(=O)N3c4ccccc4CC3C)CC2)cc1OC` (centres undefined), the activity change was -6.14% (inactive). Next, `CN(C)Cc1cn(-c2ccccc2)nc1-c1ccccc1`: 2.86% (inactive).

In the case of `COc1cc(OC)c2c(C)cc(=O)oc2c1C(CCN1CCCCC1)c1ccc(N(C)C)cc1` (centres undefined), the activity change is 8.97% (inactive).

In the case of `C=C1CCN(C(CC(C)C)C(=O)NCc2cc(OC)c(OC)c(OC)c2)S(=O)(=O)c2ccccc21` (centres undefined), the activity change is -2.48% (inactive). Next, `O=C(Nc1ccc(Br)cn1)c1ccc([N+](=O)[O-])cc1Cl`: -28.4% (inactive). With `Cc1ccc(-c2ccc(=O)n(Cc3ccc(F)cc3Cl)n2)cc1`, the activity change was -0.457% (inactive). Next, `COC(=O)c1ccc(OCC(O)CN(CCO)CC(O)Cn2ccc3ccccc32)cc1` (centres undefined): 8.7% (inactive). As for `CN(c1ccc2nc3ccccc3c(=O)n2n1)C1CCCCC1`, the activity change was -82.4% (active). Next, `O=C(/C=C/c1ccc([N+](=O)[O-])o1)NNC(=O)c1ccc(F)cc1`: 2.18% (inactive); `CCN(CC)S(=O)(=O)c1cc(C(=O)Nc2cc(S(=O)(=O)N3CCOCC3)ccc2N2CCCC2)ccc1F`: -19.1% (inactive). As to `O=c1onc(-c2c(F)cccc2F)n1-c1ccccc1Cl`, the activity change was -18.5% (inactive).

With `CC(C)Cc1nnc(NC(=O)CCc2ccccc2)s1`, the activity change is -6.99% (inactive). As to `O=C(Nc1cccc([N+](=O)[O-])c1)c1ccc2c(c1)OCO2`, the activity change is 7.08% (inactive).

Regarding `CC1CC(C)CN(c2oc(-c3ccc(OCc4ccc(Cl)cc4)cc3)nc2C#N)C1` (centres undefined), the activity change is 25.3% (inactive). With `N/C(=N\OC(=O)Cc1ccccc1[N+](=O)[O-])c1ccc(Br)cc1`, the activity change was -8.48% (inactive). On to `O=[N+]([O-])c1ccc(C=Nc2ccc(Cl)cc2Cl)s1`, for which the activity change was 12% (inactive). Turning to `O=[N+]([O-])c1ncc(Br)cc1Nc1ccccc1`, the activity change is -90.1% (active). For `CCOc1ccc(NC(=O)CN(C)C(=O)Cn2c(=O)cnc3ccccc32)cc1OCC`, the activity change was 3.18% (inactive).

For the compound `CC(=O)c1cccc(NC(=O)C2COc3ccccc3O2)c1` (centres undefined), the activity change was 3.94% (inactive). Next, `Oc1ccc(Cl)cc1C1C=C(c2ccc3c(c2)OCO3)NC(c2c(F)cccc2Cl)N1` (centres undefined): -23.4% (inactive); `Cc1cc(C(=O)N/N=C/c2cc([N+](=O)[O-])cc(C)c2O)n[nH]1`: -15.8% (inactive). `C=CCOc1ccc(/C=C/C(=O)OCC(=O)NC(C)c2ccc(F)cc2)cc1` (centres undefined): the activity change was -21.6% (inactive). `CCNC(=O)Nc1ccc(S(=O)(=O)Nc2cnc(C)nc2C)cc1`: the activity change was -28.2% (inactive). Next, `C/[N+]([O-])=C\c1ccc([N+](=O)[O-])o1`: -92.7% (active); `NCCCNC(=S)NCCCN(Cc1ccc(Cl)cc1)c1ccc(Br)cn1`: -3.06% (inactive); `COc1ccc(CN2CCc3nc(Nc4ccccc4)ncc3C2)c(OC)c1OC`: -13.9% (inactive). `CNC(=O)[C@]1(C(F)(F)F)C[C@H](CCc2ccccc2)CCCO1`: the activity change was -0.81% (inactive). As to `O=C(Nc1ccc(Br)cn1)c1ccc([N+](=O)[O-])o1`, the activity change was -87.6% (active). Next, `CC1(C(=O)NCCc2c[nH]c3ccccc23)C=CC2(CCCCC2)N1C(=O)c1ccccc1` (centres undefined): 17.9% (inactive); `O=C1C2C(c3ccccc3)CC=CC2C(c2ccoc2)N1Cc1ccccc1` (centres undefined): -9.66% (inactive); `COC(=O)C(CC(C)C)NS(=O)(=O)c1cc(Br)ccc1Br` (centres undefined): -10.7% (inactive). Next, `COc1ccc(S(=O)(=O)N2CCOCC2)cc1NC(=O)Cc1c(F)cccc1Cl`: 0.481% (inactive); `CCOCN(C(=O)Cn1c(C(C)O)nc2ccccc21)c1c(C)cccc1CC` (centres undefined): 8% (inactive). Regarding `Cn1c(SCC(=O)Nc2ccc(Br)cc2F)nnc1-c1ccco1`, the activity change was -12.3% (inactive). Turning to `O=C(c1cccc(F)c1)N1CCN(c2ccc([N+](=O)[O-])c(N3CCCCC3)c2)CC1`, the activity change was 5.61% (inactive).

Take `COc1ccc(CN(Cc2ccccc2)C(=O)c2ccc(O)cc2)cc1COc1ccc(NC(C)=O)cc1`: the activity change is 41.3% (inactive). Next, `CCN(CC)/[N+]([O-])=N/Oc1cc(O/[N+]([O-])=N/N2CCCC2CO)c([N+](=O)[O-])cc1[N+](=O)[O-]` (centres undefined): 9.52% (inactive). `COc1ccc(S(=O)(=O)N2CCN(c3ccc(F)cc3)CC2)cc1-c1noc(C)n1`: the activity change was 5.27% (inactive). Regarding `CC(Nc1nc(N2CCCC2)nc2ccccc12)c1ccccc1` (centres undefined), the activity change was 3.32% (inactive). Regarding `COc1ccc(C2/C=C\CN(C(=O)c3ccc(C)cc3)C(Cc3ccccc3)C(=O)N2Cc2ccc(F)cc2)cc1` (centres undefined), the activity change was 28.8% (inactive).

Consider `Cc1ccc(C(=O)N2CCN(C3CCCCC3)CC2)s1`, for which the activity change is 2.7% (inactive).

In the case of `C/C(CC(=O)Nc1ccc(C)cc1C)=N\NC(=O)C(C)C`, the activity change is -14.4% (inactive). Regarding `O=C(c1ccc(N2CCOCC2)c([N+](=O)[O-])c1)N1CCN(c2ccccc2F)CC1`, the activity change was 8.07% (inactive). As for `COc1ccc(-c2ccc(C3C4C=CCCC4(C)C(=O)N3Cc3ccccc3)c(F)c2)cc1OC` (centres undefined), the activity change was 5.8% (inactive). Next, `CCOc1cc2[nH]c(=O)n(CCC(=O)NCc3ccc(OC)cc3)c(=O)c2cc1OCC`: -9.64% (inactive); `COc1cc(Cl)c(C)cc1NC(=O)CSc1nnc(-c2ccco2)n1CC(C)C`: 6.88% (inactive); `CCOC(=O)C1CCCN(C(=O)COc2ccc(N(C)S(=O)(=O)c3ccc(C)cc3)cc2)C1` (centres undefined): -1.39% (inactive). As to `COc1cc(SC)ccc1C(=O)N(Cc1ccccc1)c1ccccc1`, the activity change is -27.1% (inactive). With `CN(CCC#N)c1ncnc2scc(-c3ccccc3)c12`, the activity change was -2.98% (inactive). Next, `O=C(NCC1CC1)C1(C(F)(F)F)C/C(=C\CCO)CCCO1` (centres undefined): -14.8% (inactive); `COC(=O)c1ccc(NC(=O)CN(c2ccc(C)cc2)S(=O)(=O)c2c(C)n[nH]c2C)cc1`: 12.5% (inactive). Next, `Cc1nc(-c2ccccc2)cn2c1nc1ccccc12`: 7.53% (inactive); `CCCN1CCC(=O)N(C(CSc2ccc(C)cc2)Cc2ccccc2)CC1` (centres undefined): 13% (inactive); `CC(Nc1nc(N2CCOCC2)nc2ccccc12)c1ccccc1` (centres undefined): 4.71% (inactive). Take `Cc1cccc(/C=N/NC(=O)CNc2cccc3ccccc23)n1`: the activity change is -9.25% (inactive). With `O=C(Cc1ccccc1)Nc1c(C(=O)N2CCCCCC2)cnn1-c1ccccc1`, the activity change was 7.39% (inactive). Next, `O=[N+]([O-])/C=C1\CCCCCN1`: -16.8% (inactive). In the case of `O=C(CCc1ccccc1)Nc1ncc([N+](=O)[O-])s1`, the activity change was -95.3% (active).

`CCCCCCC1(C)NC(c2ccc3c(c2)OCO3)=CC(c2ccccc2O)N1` (centres undefined): the activity change is -22.5% (inactive).

As for `O=C(Nc1cccc(O)c1)c1ccc(C(=O)c2ccccc2)o1`, the activity change is -8.06% (inactive). Next, `CCC(=O)c1ccc(OCC(=O)N(CC)CC2COc3ccccc3O2)cc1` (centres undefined): 5.76% (inactive); `CCN(CC)S(=O)(=O)c1ccc(N2CCOCC2)c(NC(=O)c2ccc(=O)n(C)n2)c1`: -7.96% (inactive); `CCC1(C)Cc2c(sc3[nH]c(=S)n(Cc4ccccc4)c(=O)c23)CO1` (centres undefined): -14.6% (inactive). Next, `CC(=NNC(=O)c1ccncc1)c1ccc(Cl)c(Cl)c1`: -4.59% (inactive); `COc1cccc(C(=O)c2sc3nc(-c4ccccc4)cc(C(F)(F)F)c3c2N)c1`: 4.39% (inactive); `CCOc1ccc(C(C)=O)cc1CSc1nnc(-c2ccncc2)n1CCOC`: 1.79% (inactive). Next, `CC(=O)N1CCc2c(sc(NC(=O)CCS(=O)(=O)c3ccccc3)c2C#N)C1`: -1.29% (inactive). Regarding `COc1cc(OC)c2c(c1C(CCN1CCCCC1)c1ccc(N(C)C)cc1)OC(=O)CC2c1ccc(N(C)C)cc1` (centres undefined), the activity change is 7.67% (inactive). For the compound `Cc1ccc(NC(=O)C(C)OC(=O)Cc2c[nH]c3ccccc23)cc1S(=O)(=O)N1CCOCC1` (centres undefined), the activity change is -9.72% (inactive). Next, `COc1ccc2c(c1)CC[C@@H]1[C@@H]2CC[C@]2(C)C(=O)CC[C@@H]12`: 2.55% (inactive). As for `COc1ccc(OCCn2ccnc2C)cc1`, the activity change was 8.15% (inactive). Next, `Cc1ccc(-c2nc(=N)sn2Cc2ccccc2)cc1`: 24.2% (inactive); `COc1ccc2nc(N3C(=O)C(O)=C(C(=O)c4ccco4)C3c3ccco3)sc2c1` (centres undefined): 1.49% (inactive). Next, `COc1cc(SC)ccc1C(=O)Nc1nc(C)cs1`: -94.7% (active); `COc1ccc(C2Nc3ccc(NC(=O)COC(C)=O)cc3C(=O)N2Cc2ccccc2)cc1COc1ccc(NC(C)=O)cc1` (centres undefined): 26.7% (inactive). Regarding `O=C(Nc1cccc2cccnc12)C(F)(F)F`, the activity change was 11.7% (inactive).

`COc1ccc(-c2nc3c(c(SCC(=O)Nc4ccc(C(=O)O)cc4)n2)Cc2ccccc2O3)cc1`: the activity change is 9.92% (inactive). In the case of `CCc1nn(CC(=O)N2CCN(CC)CC2)c(=O)c2cccn12`, the activity change was -17.4% (inactive). As for `NC(=O)c1ncn([C@@H]2O[C@H](CN=C3NS(=O)(=O)c4ccccc43)[C@@H](O)[C@H]2O)n1`, the activity change is -14.2% (inactive). Next, `COC(=O)N/N=C/c1ccc(-c2ccc(Cl)c(Cl)c2)o1`: -7.13% (inactive); `O=S(=O)(Nc1cccc2cccnc12)c1cccc2cccnc12`: -17.9% (inactive); `Cn1c(-c2ccco2)nc2cc3ccccc3cc21`: -82.6% (active). Next, `O=S(=O)(c1cccc(C(F)(F)F)c1)N1CCN(c2nc(-c3cccs3)nc3ccccc23)CC1`: 27.4% (inactive). `O=[N+]([O-])c1ccc(C=NN=Cc2ccc([N+](=O)[O-])cc2)cc1`: the activity change was 12.5% (inactive). Next, `CC(C)C(NC(=O)C1CCC(C(C)(C)C)CC1)C(=O)NCCCN1CCCCC1` (centres undefined): -2.26% (inactive); `CN(CC(=O)Nc1ccc(OC(F)(F)F)cc1)C(=O)C1CCC1`: 29.9% (inactive); `CCOC(=O)CSc1nnc(CNC(=O)c2ccco2)n1-c1ccc(F)cc1`: -0.714% (inactive). `Cc1ccc(SCC(CC(C)C)N2CCN(CCc3ccccc3)CCC2=O)cc1` (centres undefined): the activity change was -1.92% (inactive).

For `O=C(O)C1CCC(CNS(=O)(=O)c2ccc(Br)cc2)CC1` (centres undefined), the activity change is 18.6% (inactive).

(Values after PubChem BioAssay AID540267 (National Center for Advancing Translational Sciences (NCATS), 2011).)
